# From PubChem BioAssay (NCATS)
# Several values for one entry are separate records, joined by “and”; a condition that tells them apart may be missing. Equal entries are not always repeated. Records with an inconclusive call do not appear. Unmarked numbers belong to inactive results. Activity calls are given as the source filed them. Calls follow the shape of the dose curve; as a rule, active = well fitted curve in the direction sought with a large enough effect; inconclusive = small, poorly fitted or top-dose-only effect, or another doubt; inactive = no such curve, though single readings can be large; an effect the other way counts as inactive or inconclusive.
# Tests used:
# [1] = Primary qHTS for inhibitors of nuclear receptor binding SET domain protein 2 (NSD2) in an isogenic RCH-ACV NSD2 p.E1099K mutant (9B) (AID 1645876); also: nearly all actives have a fitted effect of over 70% in size; also: potency is read from the fitted curve at half-maximal effect
# [2] = Primary qHTS for inhibitors of nuclear receptor binding SET domain protein 2 (NSD2) in an RCH-ACV wild type WT cells (2C) (AID 1645877); also: nearly all actives have a fitted effect of over 70% in size; also: potency is read from the fitted curve at half-maximal effect
# [3] = molecular target: Rap guanine nucleotide exchange factor 3 (Homo sapiens) (UniProt O95398); test: Confirmatory qHTS for agonist of cAMP-regulated guanine nucleotide exchange factor 3 (EPAC1) (AID 1645881);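 also: EPAC1 catalysed release of BODIPY-GDP from Rap1B seen as fluorescence loss; 100% = effect of cAMP agonist control; nearly all actives have a fitted effect of over 75% in size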
# Chain of Rap guanine nucleotide exchange factor 3 (Homo sapiens) (O95398 whole entry, looked up): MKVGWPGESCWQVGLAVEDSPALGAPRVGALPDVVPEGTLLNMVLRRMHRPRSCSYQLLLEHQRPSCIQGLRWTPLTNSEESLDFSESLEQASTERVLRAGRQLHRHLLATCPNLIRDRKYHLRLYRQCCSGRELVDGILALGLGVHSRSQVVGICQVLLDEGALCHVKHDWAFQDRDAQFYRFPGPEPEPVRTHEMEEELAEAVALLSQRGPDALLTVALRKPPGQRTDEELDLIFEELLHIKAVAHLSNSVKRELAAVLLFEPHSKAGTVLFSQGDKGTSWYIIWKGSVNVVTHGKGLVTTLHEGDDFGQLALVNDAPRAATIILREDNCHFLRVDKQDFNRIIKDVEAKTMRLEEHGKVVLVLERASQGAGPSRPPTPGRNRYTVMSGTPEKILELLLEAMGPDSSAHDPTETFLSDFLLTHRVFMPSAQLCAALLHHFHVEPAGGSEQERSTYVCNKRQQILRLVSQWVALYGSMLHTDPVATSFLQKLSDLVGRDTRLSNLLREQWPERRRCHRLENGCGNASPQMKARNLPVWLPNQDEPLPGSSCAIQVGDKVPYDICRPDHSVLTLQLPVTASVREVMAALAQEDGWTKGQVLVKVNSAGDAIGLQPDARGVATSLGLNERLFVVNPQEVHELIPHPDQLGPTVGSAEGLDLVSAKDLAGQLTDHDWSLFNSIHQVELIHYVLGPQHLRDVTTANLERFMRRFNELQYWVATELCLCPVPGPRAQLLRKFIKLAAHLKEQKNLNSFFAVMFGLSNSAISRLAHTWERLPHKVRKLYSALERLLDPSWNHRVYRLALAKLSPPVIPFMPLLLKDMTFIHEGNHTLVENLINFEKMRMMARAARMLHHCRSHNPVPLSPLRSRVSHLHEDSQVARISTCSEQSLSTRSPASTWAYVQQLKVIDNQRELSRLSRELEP
# [4] = molecular target: Rap guanine nucleotide exchange factor 4 (Homo sapiens) (UniProt Q8WZA2); test: Confirmatory qHTS for agonist of cAMP-regulated guanine nucleotide exchange factor 4 (EPAC2) (AID 1645884);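 also: nucleotide exchange releases bodipy-GDP from Rap1 and this lowers its fluorescence; % is scaled to controls: 0 for no effect and ±100 for the full control effect; nearly all actives have a fitted effect of over 65% in size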
# Chain of Rap guanine nucleotide exchange factor 4 (Homo sapiens) (Q8WZA2 whole entry, looked up): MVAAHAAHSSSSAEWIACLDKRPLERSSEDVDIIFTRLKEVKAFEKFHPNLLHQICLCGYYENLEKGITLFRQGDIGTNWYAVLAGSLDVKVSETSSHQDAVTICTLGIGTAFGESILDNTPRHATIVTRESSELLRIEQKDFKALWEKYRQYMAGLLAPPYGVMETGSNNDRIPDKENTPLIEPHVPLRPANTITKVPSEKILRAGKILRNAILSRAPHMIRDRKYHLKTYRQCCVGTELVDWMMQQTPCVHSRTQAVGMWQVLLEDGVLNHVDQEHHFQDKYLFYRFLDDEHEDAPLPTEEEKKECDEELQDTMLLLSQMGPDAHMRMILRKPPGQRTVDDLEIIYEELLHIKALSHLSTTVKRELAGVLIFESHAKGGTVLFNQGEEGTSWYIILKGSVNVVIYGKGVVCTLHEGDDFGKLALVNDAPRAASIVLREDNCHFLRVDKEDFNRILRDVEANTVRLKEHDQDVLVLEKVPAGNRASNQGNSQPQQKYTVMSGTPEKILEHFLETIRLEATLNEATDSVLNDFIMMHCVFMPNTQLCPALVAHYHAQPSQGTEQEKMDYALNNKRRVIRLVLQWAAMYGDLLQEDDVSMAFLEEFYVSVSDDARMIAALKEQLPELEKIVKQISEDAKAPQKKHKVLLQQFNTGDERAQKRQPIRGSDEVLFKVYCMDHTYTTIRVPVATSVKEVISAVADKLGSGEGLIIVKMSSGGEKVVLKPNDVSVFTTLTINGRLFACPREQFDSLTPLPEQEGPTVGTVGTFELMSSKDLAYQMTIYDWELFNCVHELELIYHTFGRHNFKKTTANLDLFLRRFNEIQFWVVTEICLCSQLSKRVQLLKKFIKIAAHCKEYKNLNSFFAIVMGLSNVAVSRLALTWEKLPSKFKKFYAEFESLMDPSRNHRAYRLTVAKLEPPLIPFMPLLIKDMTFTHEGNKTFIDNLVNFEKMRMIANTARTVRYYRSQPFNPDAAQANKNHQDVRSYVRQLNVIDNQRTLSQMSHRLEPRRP
# [5] = molecular target: Rap guanine nucleotide exchange factor 4 (Homo sapiens) (UniProt Q8WZA2); test: Confirmatory qHTS for antagonist of cAMP-regulated guanine nucleotide exchange factor 4 (EPAC2) (AID 1645885); also: nearly all actives have a fitted effect of over 25% in size; also: potency is read from the fitted curve at half-maximal effect; as to activity change, negative = inhibition: % is scaled to controls: 0 for no effect and ±100 for the full control effect
smiles,measurement,setting,value
O=C1CCCC(=O)C1C(=O)c1ccc(C(F)(F)F)cc1[N+](=O)[O-],Potency,[1],inactive
same,Potency,[2],inactive
COc1ccc(Cn2ccc3ccc(C(=O)NO)cc32)cc1,Potency,[1],9.16 µM (active) and 13.2 µM (active)
same,Potency,[2],16.3 µM (active) and 8.33 µM (active)
COc1nc(C)cnc1NS(=O)(=O)c1cccnc1-c1ccc(-c2nnco2)cc1,Potency,[1],inactive
same,Potency,[2],inactive
N#CC(c1ccnc(NCCc2cccnc2)n1)c1nc2ccccc2s1 (configuration not stated),Potency,[1],14.8 µM (active)
same,Potency,[2],14.8 µM (active)
Cc1nc(NC(=O)N2CCC[C@@H]2C(N)=O)sc1-c1csc(C(C)(C)C)n1,Potency,[1],7.31 µM (active)
same,Potency,[2],7.31 µM (active)
O=C(O)Cc1cccc(OCCCN(Cc2cccc(C(F)(F)F)c2Cl)CC(c2ccccc2)c2ccccc2)c1,Potency,[1],inactive
same,Potency,[2],inactive
CC1CNc2c(cccc2S(=O)(=O)N[C@@H](CCCN=C(N)N)C(=O)N2CC[C@@H](C)C[C@@H]2C(=O)O)C1 (some centres not stated),Potency,[1],inactive
same,Potency,[2],inactive
CN(C)N=Nc1nc[nH]c1C(N)=O,Potency,[1],2.95 µM (active)
same,Potency,[2],3.72 µM (active)
NCc1c[nH]c(=S)n1[C@H]1CCc2c(F)cc(F)cc2C1,Potency,[1],inactive
same,Potency,[2],inactive
COC(=O)Nc1ccc(-c2nc(N3CCOCC3)c3cnn(C4CCN(C(=O)OC)CC4)c3n2)cc1,Potency,[1],1.05 µM (active)
same,Potency,[2],0.742 µM (active)
Nc1ncnc2c1c(-c1cccc(OCc3ccccc3)c1)cn2C1CC(CN2CCC2)C1 (configuration not stated),Potency,[1],4.59 µM (active)
same,Potency,[2],2.9 µM (active)
CCC[C@H](Nc1nc(-c2ccc(NC(=O)NCC)c(OC)c2)ncc1C)c1cccnc1,Potency,[1],0.0263 µM (active)
same,Potency,[2],0.0372 µM (active)
CCC(=O)NCC[C@@H]1CCc2ccc3c(c21)CCO3,Potency,[1],inactive
same,Potency,[2],inactive
COc1ccc(CCN(C)CCCOc2ccc(S(=O)(=O)c3[nH]c4ccccc4c3C(C)C)cc2)cc1OC,Potency,[1],13.2 µM (active)
same,Potency,[2],16.6 µM (active)
CN(C)c1ccccc1CN1CCCN(Cc2ccccc2N(C)C)C1c1ccncc1,Potency,[1],14.8 µM (active)
same,Potency,[2],10.5 µM (active)
C=CC(=O)Nc1cccc(Sc2nc(Nc3ccc(N4CCN(C)CC4)cc3)ncc2Cl)c1,Potency,[1],2.9 µM (active) and 2.95 µM (active)
same,Potency,[2],2.3 µM (active) and 2.63 µM (active)
CCOc1ccccc1N=Nc1c(C)[nH]n(-c2nc(-c3ccccc3)cs2)c1=O,Potency,[1],inactive
same,Potency,[2],inactive
CCN(CCO)CCCOc1ccc2c(Nc3cc(CC(=O)Nc4cccc(F)c4)[nH]n3)ncnc2c1,Potency,[1],5.9 µM (active)
same,Potency,[2],0.132 µM (active)
CCOC(=O)c1c(CSc2ccccc2)n(C)c2cc(Br)c(O)c(CN(C)C)c12,Potency,[1],18.6 µM (active)
same,Potency,[2],20.9 µM (active)
CC1=C[C@@H]2[C@@H]([C@@H](O)C[C@@]3(C)[C@H]2C[C@@H](C)[C@]3(O)C(=O)CO)[C@@]2(C)Cc3cnn(-c4ccccc4)c3C=C12,Potency,[1],3.32 µM (active)
same,Potency,[2],0.0026 µM (active)
O=C(O)CCC=CCC[C@@H]1[C@H](N2CCCCC2)[C@@H](O)C[C@@H]1OCc1ccc(-c2ccccc2)cc1,Potency,[1],inactive
same,Potency,[2],inactive
C[C@@H](O[C@H]1OCCN(Cc2n[nH]c(=O)[nH]2)[C@@H]1c1ccc(F)cc1)c1cc(C(F)(F)F)cc(C(F)(F)F)c1,Potency,[3],inactive
same,Potency,[4],inactive
same,Potency,[5],22.1 µM (active)
CCCC1OC2C[C@@H]3[C@H]4CCC5=CC(=O)C=C[C@]5(C)[C@H]4C(O)C[C@]3(C)[C@]2(C(=O)CO)O1 (some centres not stated),Potency,[2],0.0053 µM (active)
COc1nccc(-c2c(-c3ccc(F)cc3)ncn2C2CCNCC2)n1,Potency,[2],18.6 µM (active)
C[C@]12CC[C@@H]3c4ccc(O)cc4CC[C@H]3[C@H]1[C@@H](O)[C@@H](O)[C@H]2O,Potency,[2],inactive
CCCCCCCCCCCCCC(=O)N[C@H](CO)[C@H](O)c1ccc([N+](=O)[O-])cc1,Potency,[2],inactive
CC(NCCc1ccc(O)cc1)C(O)c1ccc(O)cc1 (configuration not stated),Potency,[1],inactive
same,Potency,[2],inactive
C[C@@H]1C[C@H]2[C@@H]3CCC4=CC(=O)C=C[C@]4(C)[C@@]3(F)[C@@H](O)C[C@]2(C)[C@@]1(O)C(=O)CO,Potency,[2],0.0332 µM (active)
O=C(NCCCCN1CCOCC1)c1cc2ccccc2o1,Potency,[1],inactive
same,Potency,[2],inactive
NC(=O)c1nnn(Cc2cc(Cl)c(C(=O)c3ccc(Cl)cc3)c(Cl)c2)c1N,Potency,[3],inactive
same,activation,[4],"5.43% [at 17.1 µM, percent relative to cAMP agonist control]"
same,"activity change, negative = inhibition",[5],-14.9% [at 12.7 µM]
